# According to PubChem BioAssay AID488969 (Vanderbilt High Throughput Screening Facility, 2010):
# In all, about 110,000 compounds were measured (“z-score”: median about -0.1, highest 2% from about 2 on). The full list was thinned out, with the highest values kept by preference. Active and inactive are the calls of the source.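 The calls were made as follows: active = z-score in the third read window above 3 or below -3; inactive = the rest.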
# Target: Metabotropic glutamate receptor 8 (Rattus norvegicus) (UniProt P70579)
# Assay: rat mGluR8 modulators via GIRK flux, primary screen, cell-based, thallium flux, HTS (AID 488969)
# Conditions: HEK293 rat mGluR8, GIRK (G protein-gated inwardly rectifying potassium channel) thallium flux, FluoZin2; at 10 µM; stronger effect = higher value; submaximal glutamate (EC20) added with thallium
# Chain of Metabotropic glutamate receptor 8 (Rattus norvegicus) (P70579 whole entry, looked up): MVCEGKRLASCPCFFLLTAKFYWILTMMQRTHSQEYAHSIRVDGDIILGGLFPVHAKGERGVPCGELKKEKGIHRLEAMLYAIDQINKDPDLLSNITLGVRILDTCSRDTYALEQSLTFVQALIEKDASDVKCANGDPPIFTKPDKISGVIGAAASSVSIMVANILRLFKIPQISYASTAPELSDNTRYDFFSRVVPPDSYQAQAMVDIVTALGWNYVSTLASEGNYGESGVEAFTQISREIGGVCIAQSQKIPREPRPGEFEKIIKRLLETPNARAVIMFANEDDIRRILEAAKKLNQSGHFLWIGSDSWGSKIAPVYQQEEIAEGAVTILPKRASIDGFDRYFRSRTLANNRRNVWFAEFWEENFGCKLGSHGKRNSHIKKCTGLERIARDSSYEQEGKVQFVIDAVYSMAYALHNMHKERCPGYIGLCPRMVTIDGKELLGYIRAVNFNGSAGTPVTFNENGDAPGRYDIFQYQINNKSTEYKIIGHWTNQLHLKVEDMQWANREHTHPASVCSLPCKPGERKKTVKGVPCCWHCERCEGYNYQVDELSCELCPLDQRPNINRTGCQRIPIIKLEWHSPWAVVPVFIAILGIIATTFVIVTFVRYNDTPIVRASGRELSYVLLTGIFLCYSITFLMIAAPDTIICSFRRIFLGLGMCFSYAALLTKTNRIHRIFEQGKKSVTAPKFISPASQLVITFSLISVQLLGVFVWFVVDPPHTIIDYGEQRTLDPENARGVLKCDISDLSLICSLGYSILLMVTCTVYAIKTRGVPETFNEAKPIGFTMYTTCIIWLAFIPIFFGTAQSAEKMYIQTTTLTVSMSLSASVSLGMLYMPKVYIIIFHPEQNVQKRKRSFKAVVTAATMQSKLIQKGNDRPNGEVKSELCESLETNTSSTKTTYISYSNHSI
row,SMILES,z-score
1,CC(=C/c1ccccc1)/C=N/n1c(-c2ccco2)n[nH]c1=S,2.16
2,CC1(C)CC(c2csc(N)n2)CCO1 (centres undefined),0.945
3,FC(F)Sc1ccc(NC(=S)NC2CCCCC2)cc1,-0.326
4,COc1ccc([N+](=O)[O-])cc1NC(=O)C(C)Sc1ccc(C)cc1 (centres undefined),-0.545
5,COc1cccc(CNCCc2c[nH]c3ccccc23)c1OCc1ccc(F)cc1,2.04
6,Nc1ccc(C2(c3ccc(N)cc3)C(=O)Nc3ccccc32)cc1,-0.763
7,Cc1cc(O)c(C(C[N+](=O)[O-])c2ccc(Cl)cc2)c(=O)o1 (centres undefined),0.103
8,O=C(NCc1cn(-c2ccccc2)nc1-c1ccccc1)c1cccc([N+](=O)[O-])c1,-0.314
9,Cc1nnc(N(Cc2ccccc2)C(=O)c2cnccn2)s1,0.0216
10,Cc1c(NC(=O)C(C)Sc2nnc(-c3ccccc3)o2)c(=O)n(-c2ccccc2)n1C (centres undefined),-0.308
11,Cc1ccsc1/C=N/n1c(-c2ccco2)n[nH]c1=S,0.377
12,COc1cccc(C(=O)/C=C/c2ccc(SC)cc2)c1,0.0506
13,O=C(CN1CCN(c2cccc(C(F)(F)F)c2)CC1)Nc1cccc(C(F)(F)F)c1,1
14,COC(=O)CSc1n[nH]c(-c2cccnc2)n1,2.21
15,CCCCNC(=S)NCCN1CCCCC1,0.407
16,CC(C)(C)CC(C)(C)NC1=CC(=O)OC12CCCCC2,-0.189
17,Cc1cc(C)c2[nH]c(=S)cc(C)c2c1,5.14 (active)
18,CC(=O)C1C(c2ccccc2)c2c(n[nH]c2C)CC1(C)O (centres undefined),0.241
19,CN(C)S(=O)(=O)c1cc(C(=O)O)c(NC2CCCCC2)cc1Cl,-2.9
20,CC(C)c1nc(=S)c2ccccc2[nH]1,13.7 (active)
21,CC1=C(C(=O)Nc2ccccc2)C(c2ccco2)C(C#N)=C(SCC(=O)Nc2cccc(C)c2C)N1 (centres undefined),0.693
22,Cc1nc(CS(=O)c2ccc(Cl)cc2)cc(NCc2ccc(Cl)cc2Cl)n1 (centres undefined),0.31
23,COc1ccc(CCNC(=O)c2ccc(CN3CCC(Cc4ccccc4)CC3)cc2)cc1,-0.304
24,Cc1csc(N(C(=O)c2cccc(S(=O)(=O)N3CCCC3)c2)c2ccccc2)n1,-0.475
25,O=C(N/N=C/c1ccc(O)cc1)/C(=C/c1ccccc1)CCO,-0.0513

row,SMILES,z-score
1,Clc1ccc(-c2nnc(NC3=NCCCCC3)o2)cc1,0.0658
2,COc1ccccc1CNC(=S)NCCc1ccccc1,-0.133
3,CC1CC(=S)Nc2ccccc2N1Cc1ccccc1 (centres undefined),1.32
4,COc1ccc(C(OC(=O)c2cccs2)C(=O)NCC2CCCO2)cc1 (centres undefined),8.22 (active)
5,NS(=O)(=O)c1ccc(NC(=S)N2CCN(S(=O)(=O)c3ccc(F)cc3)CC2)cc1,0.195
6,CCc1cc2c(=O)c(Oc3ccccc3)c(C)oc2cc1O,0.432
7,CC(Oc1ccc(Cl)cc1Cl)C(=O)NN=C1CCN(C)CC1 (centres undefined),-0.0448
8,CCNC(=O)NC(=O)C(C)Sc1nc2cc(C(=O)OC)ccc2c(=O)n1-c1ccccc1 (centres undefined),0.204
9,CCc1cccc(CC)c1NC(=S)N1CCn2cccc2C1c1cccnc1 (centres undefined),0.37
10,CCC(=O)NCCCCNC(=O)CC,0.217
11,CCOc1ccccc1OCCCCCc1c(C)n[nH]c1C,3.05 (active)
12,Cc1ccccc1OCC(=O)N1N=C(C(F)(F)F)CC1(O)C(C)(C)C (centres undefined),1.61
13,O=C(Cn1c(=O)n(Cc2ccccc2)c(=O)c2ccccc21)NCc1ccco1,-1.05
14,CCOC(=O)CC1C(=O)NCCN1Cc1cccc(OC)c1 (centres undefined),-0.139
15,COc1ccccc1NC(=O)Cc1c(F)cccc1Cl,-0.193
16,COc1cc(OC)cc(-c2nnc(Nc3nc4c(F)cccc4s3)o2)c1,9.94 (active)
17,COc1ccc(CCNC(=O)c2cc(-c3ccccc3)on2)cc1OC,0.914
18,Cc1cc(NC(=S)NC(=O)c2ccccc2)ccc1-c1cc2ccccc2oc1=O,-0.165
19,Cc1ccc(NC(=O)CN(C)S(=O)(=O)c2cnc[nH]2)cc1C,2.45
20,Cc1cc(C)c(C)c(OCCCn2ccnc2)c1,-0.369
21,O=C(OCC#CCSc1nnc(-c2ccccc2)o1)c1cccs1,-0.745
22,Cc1cccc(-c2n[nH]c(=S)n2Cc2ccccc2)c1,1.74
23,CCN1CCCC1CNC(=O)c1ccc(N2CCCC2=O)cc1 (centres undefined),1.38
24,CCN(C(=O)CSc1ncccc1C(=O)OC(C)C)c1cccc(C)c1,-0.441
25,CCCC(=O)N=C1SC2CS(=O)(=O)CC2N1c1ccc(-c2nc3ccc(C)cc3s2)cc1 (centres undefined),-0.238

row,SMILES,z-score
1,COc1ccc(C(=O)NC(=S)N(Cc2ccccc2)Cc2ccccc2)cc1,16.8 (active)
2,CC(CN(C)Cc1ccccc1)OC(=O)c1ccccc1F (centres undefined),0.00558
3,Cc1nc2oc3c(NCc4ccccc4)ncnc3c2c2c1COC(C)(C)C2,-0.383
4,COc1ccc(C(=O)NC(=S)N2CCN(c3ccc([N+](=O)[O-])cc3)CC2)cc1,0.274
5,Nc1nc2n(n1)C(c1ccco1)CC(c1ccc(Cl)c(Cl)c1)N2 (centres undefined),2.38
6,COc1ccccc1-c1noc(CCC(=O)Nc2cccc(C)c2)n1,-0.323
7,Oc1ccc(CN2CCc3ccccc3C2)c2cccnc12,0.165
8,Cc1cccc(NC(=O)c2sccc2-n2cccc2)c1C,-0.81
9,Cc1cccc2sc(N(CCN(C)C)C(=O)/C=C/c3cccs3)nc12,-0.145
10,Cc1ccc(-n2c(=S)[nH]c3c(oc4ccccc43)c2=O)cc1,0.618
11,O=C(NC(=S)N1CCCc2ccccc21)c1ccc(Br)cc1,9.56 (active)
12,COc1ccc(N2CCN(CC(=O)Nc3ccc(-n4cnnn4)cc3)CC2)cc1,1.05
13,CCn1c(SCC(=O)N2CCCC2)nnc1-c1ccc(N)cc1,0.183
14,O=[N+]([O-])c1cccnc1N1CCC(c2cc(-c3cccc(C(F)(F)F)c3)n[nH]2)CC1,-0.378
15,CN(CCNC(=O)c1cc2c(=O)n(C)c3ccccc3c2n1C)Cc1ccccc1,2.77
16,CC(C)OC(=O)/C(=C\C=C\c1ccccc1)NC(=O)c1ccccc1,-0.143
17,Cc1c([N+](=O)[O-])c([N+](=O)[O-])nn1CC(=O)N1CCCCC1,-0.199
18,COc1ccccc1NC(=O)CNC(=O)c1ccccc1C,0.371
19,Cn1cc([N+](=O)[O-])c(C(=O)N/N=C/c2ccccc2)n1,-0.138
20,Cc1cccc(CCNC(=O)C2CCC(CNc3c(N4CCCC4)c(=O)c3=O)CC2)c1 (centres undefined),-0.262
21,COC(=O)c1c(NC(=O)C2COc3ccccc3O2)sc2c1CCN(Cc1ccccc1)C2 (centres undefined),0.0786
22,CCOC(=O)C(CC)Sc1nnc2cc(C)c3ccccc3n12 (centres undefined),7.83 (active)
23,CN(C)CCNc1ncnc2c1cnn2-c1ccc(Cl)cc1,3.51 (active)
24,Cc1cccc(NC(=O)c2ccccc2Br)n1,0.0402
